Experimental data: ChEMBL document CHEMBL1201862, “PubChem BioAssay data set” (2004)
In all, about 56,000 […] went through this assay and about 2,300 (4.1%) were called active. No stated cut-off is given here; in the data, active = GI50 up to about 1.1 µM and inactive = higher. These entries were drawn from the full list. Results with a measured potency or affinity are listed apart.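 Interpolation was linear, between the two tested concentrations surrounding the appropriate level; five concentrations were tested over 48 hours in 96-well plates. The concentration for 50% growth inhibition is given as GI50.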

The substances below were run on TK-10 (assay: NCI tumour cell line growth inhibition, 48 h).

Substance | GI50 [µM]
[Bis(aminomethyl)ethylmethylsilane]tetrachloroplatinum(IV), CHEMBL2146192 | 13.1
[Bis(aminomethyl)tetramethylenesilane]dichloropaltinum(II), CHEMBL2146205 | 32.2
[Bis(aminomethyl)dimethylsilane]tetrachloroplatinum(IV), CHEMBL2146190 | 9.48
[Bis(aminomethyl)diethylsilane]tetrachloroplatinum(IV), CHEMBL2146203 | 13.4
mu-(1,7-nanodiamine-N,N')bis-(cis-aminedichloroplatimum (II)), CHEMBL2146215 | 62.8
[Bis(aminomethyl)pentamethylenesilane]tetrachloropaltinum(IV), CHEMBL2146204 | 17.1
[Bis(aminomethyl)dimethylsilane]dichloroplatinum (II), CHEMBL2146201 | 24.6
cis-Bis[[(trimethylsilyl)methyl]amino]tetrachloroplatinum(IV), CHEMBL2146191 | 13.2
CISPLATIN, CHEMBL11359 | 6.64
[Bis(aminomethyl)tetramethylenesilane]tetrachloropaltinum(IV), CHEMBL2146189 | 9.91
[Bis(aminomethyl)pentamethylenesilane]dichloropaltinum(II), CHEMBL2146202 | 12.7
